M1 antag – human M1 muscarinic receptor antagonists, primary screen, CHO-K1 cells, Fluo-8 calcium fluorescence, 1536-well. Muscarinic acetylcholine receptor M1 (Homo sapiens), P11229. CHO-K1 hM1, ACh EC80 antagonist. inhibition, % at 3 µM. actives 1.3% (n = 360,000);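 active = percent inhibition above its own plate's cutoff, namely the mean of that plate's compound wells plus 3 SD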;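 note: peak over basal fluorescence ratio during 140 s after agonist addition; 0% = ACh EC80 plus DMSO and 100% = DMSO alone without agonist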
Target sequence (P11229 whole entry, looked up): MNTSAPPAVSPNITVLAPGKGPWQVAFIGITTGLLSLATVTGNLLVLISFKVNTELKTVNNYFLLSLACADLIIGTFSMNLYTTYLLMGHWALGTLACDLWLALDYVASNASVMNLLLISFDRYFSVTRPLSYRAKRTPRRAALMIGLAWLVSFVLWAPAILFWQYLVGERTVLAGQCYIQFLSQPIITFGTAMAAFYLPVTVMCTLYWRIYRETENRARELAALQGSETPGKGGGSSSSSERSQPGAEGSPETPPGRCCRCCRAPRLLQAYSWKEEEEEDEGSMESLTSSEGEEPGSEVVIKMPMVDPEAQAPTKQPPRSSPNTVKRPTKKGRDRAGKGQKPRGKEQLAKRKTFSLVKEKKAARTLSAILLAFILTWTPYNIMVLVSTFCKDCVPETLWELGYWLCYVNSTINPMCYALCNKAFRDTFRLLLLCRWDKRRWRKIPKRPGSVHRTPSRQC
CHO-K1 Ca PAM – nonselective calcium activators in parental CHO-K1 cells, primary screen, counter-screen for M1 PAM project, cell-based, Fluo-8 calcium fluorescence, full deck, 1536-well | activation, % at 3 µM | ATP EC20; 0% at ATP EC20, 100% at ATP max | actives 0.02% (n = 360,000);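 active = activation above the run cutoff, the mean activation of all test compounds plus 3 SD, cut at about 40% in these data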;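 note: peak over basal fluorescence ratio in a 140 s read after ATP addition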
CHO-K1 Ca antag – counter-screen for M1 antagonists: effect in parental CHO-K1 cells. ATP-induced calcium, Fluo-8 fluorescence. AID 602250. actives 0.6% (n = 360,000). inhibition, % at 3 µM;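 active = inhibition above a per-plate cutoff, the plate's mean sample inhibition plus 3 SD, cut at about 24% in these data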;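 note: 0% = DMSO plus EC80 ATP and 100% = DMSO alone without ATP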
CHRM1 agonist – human M1 muscarinic receptor agonists, primary screen, Fluo-8 calcium fluorescence, CHO-K1 cells, HTS | CHO-K1 hM1, agonist mode; 0% DMSO, 100% acetylcholine EC100 | AID 588814, 2011 | actives 0.33% (n = 360,000) | activation, % at 3 µM | Muscarinic acetylcholine receptor M1 (Homo sapiens), P11229;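 active = activation above the run's mean compound activation plus 3 SD, cut at about 16% in these data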;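 note: peak over basal fluorescence ratio within a 140 s kinetic read after compound addition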
CHO-K1 Ca ag – counter-screen for M1 agonists: effect in parental CHO-K1 cells; Fluo-8 calcium fluorescence; scaled to maximal ATP response, vehicle zero; activation, % at 3 µM; actives 0.48% (n = 360,000); in the data active = activation above about 15%;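 note: untransfected CHO-K1 host cells lacking M1 receptor as counterscreen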
M1 PAM – human M1 muscarinic receptor positive allosteric modulators, primary screen, CHO-K1 cells, Fluo-8 calcium fluorescence, 1536-well. Muscarinic acetylcholine receptor M1 (Homo sapiens), P11229. CHO-K1 hM1, ACh EC20; 0% = ACh EC20, 100% = maximal ACh. activation, % at 3 µM. actives 0.088% (n = 360,000). AID 588819, 2011; in the data active = activation above about 19%, passing the limit was not always enough
The depositor's hits bear a star. Most compounds without a hit are left out; they make up all but 2.3% or so of the library.

SMILES	M1 antag	CHO-K1 Ca PAM	CHO-K1 Ca antag	CHRM1 agonist	CHO-K1 Ca ag	M1 PAM
CCOC(=O)c1ccc(NC(=O)c2nc(S(=O)(=O)Cc3ccccc3)ncc2Cl)cc1	9	-4	16	-3	-1	-3
Cc1ccc(S(=O)(=O)N2[C@@H](c3ccc(C(C)(C)C)cc3)C(C(=O)O)=CC[C@H]2c2cccs2)cc1	-13	-12	34*	-2	0	10
COCCNCC(=O)N1c2ccccc2Sc2ccccc21	90*	-8	0	-9	0	-29
O=C(Nc1cccc(S(=O)(=O)N2CCOCC2)c1)c1cc(S(=O)(=O)N2CCOCC2)c(Cl)cc1Cl	36*	-18	-1	-1	10	-12
CCCNC(=O)c1ccc2nc(-c3ccccc3)c(-c3ccccc3)nc2c1	4	16	-7	-4	1	1
COc1ccc(NC(=O)COC(=O)Cc2ccc(-c3ccccc3)cc2)c(OC)c1	3	46*	-25	2	5	-6
O=C(c1cc2ccccc2cc1OCC(O)CN1CCCCC1)N1CCCCC1 (centres undefined)	33*	-5	-1	-12	1	-19
COc1ccc(NC2SC(=O)N(C)C2=O)cc1 (centres undefined)	9	5	-5	-2	0	0
O=P(CCN1CCCCC1)(c1ccccc1)c1ccccc1	71*	11	-1	-6	1	-23
CCCC(O)(c1ccccc1)C(CN1CCOCC1)c1ccccc1 (centres undefined)	-16	13	-27	-4	0	11
Cn1c(SCc2cccc([N+](=O)[O-])c2)nc2ccccc2c1=O	36*	-9	-3	0	2	-13
O=C(CCc1ccccc1)NNC(=S)NC(=O)c1ccccc1	5	-6	-7	10	2	-5
NC(Cc1ccc(Cl)cc1)c1csc(Nc2ccc(C(=O)NCCCO)cn2)n1 (centres undefined)	-9	-2	-3	-5	0	2
COc1c(Cl)cnn(-c2ccc(Cl)c(Cl)c2)c1=O	-7	26	-6	-13	17*	15
Cc1ccc(C(=O)NCC(c2ccc(F)cc2)N2CCOCC2)cc1 (centres undefined)	-8	22	-14	-3	1	4
CCOC(=O)C1CCN(c2ncnc3nc[nH]c23)CC1	-16	9	14	0	0	10
N#Cc1ccc(C(=O)Nc2nnc(-c3cccs3)o2)cc1	-9	9	-5	-1	0	10
COc1ccc(-n2c(-c3ccccc3)nc(=S)c3c2CCCC3)cc1	-28	17	-5	-1	4	6
OC1CCC(Nc2ccn3nc(-c4cccc(OCc5ccccc5)c4)cc3n2)CC1 (centres undefined)	20	-7	29*	7	5	-8
Nc1nc(Nc2ccccc2)nc(NCc2ccccc2)c1[N+](=O)[O-]	-5	15	-1	-3	20*	3
CCCCn1c(Cc2ccccc2)n[nH]c1=S	86*	-6	4	-5	0	-20
Cc1ccc(OCC(=O)Nc2ccc(NC(=O)c3ccccc3)c(C)c2)cc1	-1	8	-6	-2	1	1
Cc1nc2ccccc2n1Cc1ccccc1Br	10	-9	15	2	23*	-11
Cc1cccc(CSc2cccc3cccnc23)c1	15	9	13	-3	1	0
CCOC(=O)C1=CCN(S(=O)(=O)c2ccc(F)cc2)C1c1cccc(C)c1 (centres undefined)	1	11	-2	-11	0	-4
Nc1ncc(Br)cc1S(=O)(=O)NCCc1ccccc1	21	18	-22	-5	2	-20
Cc1cccc2c1N(CCOc1ccccc1Cl)C(=O)C2=O	-16	18	-3	24*	1	-1

Compound activity as filed in PubChem.
